The list is not random: actives were taken first. Their share in the collection is about 7.4%.
ELG1 genotox – induces genotoxicity in HEK293T cells with luciferase-tagged ELG1 | HEK293T ELG1-luciferase reporter, luminescence, 16 h | Potency, µM (top dose mostly 46 µM), for the others: at the highest dose activity change, positive = activation, most hits filed as activators | 330,000 tested, 1.3% active | AID 504466; also: % of control where 0% means no effect; nearly all actives have a fitted effect of over 60% in size
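Reporter readout depends on ELG1 protein level, which increases with genetic stress. After 16 hr compound exposure at 37 °C, luciferase activity was quantified using ONE-Glo.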
SMN2 splice enh – increases expression of the SMN2 splice variant. AID 1458. 210,000 tested, 2.8% active. Potency, µM (highest dose often 46.1 µM), without a hit: at the highest dose activity change, positive = activation, most hits filed as activators. HEK293 SMN2-luciferase splicing reporter, luminescence, 30-36 h; also: % of control where 0% means no effect; nearly all actives have a fitted effect of over 55% in size
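qHTS luciferase splicing reporter: luminescence rises when SMN2 exon 7 is included in transfected HEK293 cells. Compound exposure lasted 30-36 h at 37C, with 4.5 mM final sodium butyrate as control, followed by a ONE-Glo read.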
FLuc modulator – inhibits or activates purified firefly luciferase, miR-21 counter-screen | purified FLuc, Km substrates, luminescence inhibition | Potency, µM (series often up to 57.5 µM), without a hit: top-dose activity change, negative = inhibition, hits mostly inhibitors | 360,000 tested, 6.9% active | AID 588342;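 also: plate controls were vehicle for no effect and reference inhibitor for full effect; nearly all actives have a fitted effect of over 55% in size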
Target sequence (P08659 whole entry, looked up): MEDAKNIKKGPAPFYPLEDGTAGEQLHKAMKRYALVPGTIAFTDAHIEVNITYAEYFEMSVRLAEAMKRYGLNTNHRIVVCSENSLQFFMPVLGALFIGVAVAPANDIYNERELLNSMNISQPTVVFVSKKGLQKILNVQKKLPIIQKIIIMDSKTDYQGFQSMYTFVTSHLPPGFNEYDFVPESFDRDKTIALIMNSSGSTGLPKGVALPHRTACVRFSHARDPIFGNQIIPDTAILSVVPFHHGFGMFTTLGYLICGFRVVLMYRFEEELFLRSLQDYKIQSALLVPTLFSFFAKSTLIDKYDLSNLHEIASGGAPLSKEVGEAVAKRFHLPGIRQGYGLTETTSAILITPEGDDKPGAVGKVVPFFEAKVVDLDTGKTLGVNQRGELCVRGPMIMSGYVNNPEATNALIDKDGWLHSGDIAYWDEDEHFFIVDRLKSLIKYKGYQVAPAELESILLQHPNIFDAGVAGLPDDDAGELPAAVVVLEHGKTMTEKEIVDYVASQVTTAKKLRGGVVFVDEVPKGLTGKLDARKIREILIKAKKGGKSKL
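Purified P. pyralis luciferase, 10 nM final, with Km-level 10 uM D-luciferin and 10 uM ATP in 50 mM Tris acetate pH 7.5, 10 mM Mg acetate, 0.01% Tween-20, 0.05% BSA; 6-point qHTS titration about 60 µM downward; luminescence read.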
NPC1 prom act – activates the NPC1 promoter. Huh7 NPC1 promoter luciferase reporter, 24 h. AID 485313. 320,000 tested, 2.4% active. Potency, µM (series often up to 9.22 µM), for inactives: at the highest dose activation, most hits filed as activators; also: % of control where 0% means no effect; nearly all actives have a fitted effect of over 60% in size
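Readout is luciferase luminescence, reflecting NPC1 promoter activation in stably transfected Huh7 cells after 24 h compound exposure at 37 °C in reduced-serum medium with 10% FBS.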
Rab9 prom act – activators of Rab9 promoter; Huh7 Rab9 promoter-luciferase reporter, luminescence, 24 h; 320,000 tested, 2.8% active; AID 485297; Potency, µM (highest dose often 9.22 µM), for inactives: at the top dose activation, negative = inhibition, hits mostly activators; also: % of control where 0% means no effect; nearly all actives have a fitted effect of over 60% in size
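Luciferase signal after 10 min detection reagent at ambient indicates Rab9 promoter upregulation; stably transfected Huh7 cells were treated 24 h with compound in DMSO at 37 °C, 5% CO2.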
Active calls of the source: *; ? = inconclusive; · = not tested or not shown; [ ] = dose if it differs, or a comment. Calls follow the shape of the dose curve; as a rule, active = well fitted curve in the direction sought with a large enough effect; inconclusive = small, poorly fitted or top-dose-only effect, or another doubt; inactive = no such curve, though single readings can be large; an effect the other way counts as inactive or inconclusive. Potency is read from the fitted curve at half-maximal effect.

SMILES	ELG1 genotox	SMN2 splice enh	FLuc modulator	NPC1 prom act	Rab9 prom act
Cc1ccc(S(=O)(=O)Nc2cccc(-c3ccc(N4CCC(C)CC4)nn3)c2)s1	·	·	0.76µM*	·	·
Cc1cccc(-n2c(=S)[nH]c3sc4c(c3c2=O)CCc2ccccc2-4)c1	-11%	-8%	7.6µM*	0%	4%
O=C(Nc1ccccc1C(=O)N1CCCC1)c1ncoc1-c1cccc(Cl)c1	-31%	·	?	2%	1%
Cc1ccc(C(=O)Nc2cccc(C(=O)N/N=C/c3ccc(O)cc3)c2)cc1	12%	·	0.67µM*	1.4µM*	2µM*
Clc1ccc(CSc2snnc2-c2ccccc2)cc1	13%	-12%	-17%	1%	15%
Cc1cccc(NC(=O)c2ccc3c(c2)OCCO3)c1	?	·	0.76µM*	0.89µM*	0.63µM*
O=C(NNC(=S)Nc1cccc2ccccc12)c1cccc(Br)c1	-7%	-30%	-5%	2%	-3%
C=CCNC(=S)NNC(=O)c1cc(-c2cccnc2)nc2ccccc12	3%	·	9.5µM*	0%	6%
CN(C)c1ccc(/C=C2/SC(=O)N(CCN=C3NS(=O)(=O)c4ccccc43)C2=O)cc1	12%	·	-13%	?	?
Cn1c(=O)c(C=Nc2ccccc2)c(O)c2ccccc21	0%	·	4.3µM*	-4%	0%
O=C(O)c1csc(N/N=C/c2ccc(Br)cc2)n1	7%	-5%	5.4µM*	25%	30%
COc1cccc(N2CCN(C(=O)c3ccc(NC(=O)c4nsc5ccccc45)cc3)CC2)c1	·	·	1.2µM*	·	·
COc1ccc(CCNC(=O)CCCn2nc(C)c3sc4ccccc4c3c2=O)cc1OC	·	·	13µM*	·	·
Fc1ccccc1/C=N/Nc1ncnc2nc[nH]c12	21µM*	13µM*	?	29%	23%
O=C(OCc1cccc([N+](=O)[O-])c1)c1ccc2ccccc2n1	3%	12%	27µM*	-29%	-3%
Cn1c(SCC(=O)N2CCOCC2)ncc(C(=O)Nc2ccc(F)cc2)c1=O	·	·	-10%	·	·
CCc1cc(=O)n2c([nH]c3ccccc32)c1C#N	15%	-62%	19µM*	-1%	-6%
CN(C(=O)c1cccc(COc2ccc(Cl)cc2Cl)c1)c1ccccc1	2.1µM*	3.2µM*	12µM*	0.63µM*	1µM*
O=C1CCCN1c1ccc(S(=O)(=O)Oc2ccc(Cl)cc2)cc1[N+](=O)[O-]	6%	-24%	5%	2%	-2%
Cn1ccs/c1=N\C(=O)Nc1cccc(C(F)(F)F)c1	4%	·	24µM*	?	28%
Cc1ccc(NC(=O)Nc2nnc(-c3ccccc3F)s2)cc1	9%	·	-12%	?	?
CCOC(=O)C(C)Sc1nnc(NC(=O)c2ccc3c(c2)OCO3)s1 (stereo not drawn)	13%	18%	17µM*	3%	-5%
Cc1ccc2sc(NC(=O)c3ccc4c(c3)OCCO4)nc2c1C	·	·	2.7µM*	·	·
C=C(C)Cc1c(C)c(C#N)c2[nH]c3ccccc3n2c1=O	-7%	·	-5%	-3%	3%
COc1ccc(NC(=S)Nc2ccccn2)c(OC)c1	?	11µM*	?	?	?
SMILES	ELG1 genotox	SMN2 splice enh	FLuc modulator	NPC1 prom act	Rab9 prom act
FC(F)(F)c1ccc(-c2noc(-c3ccccc3Br)n2)cc1	·	·	11µM*	·	·
COC(=O)c1sc(NC(=O)c2c(-c3ccccc3)noc2C)nc1C	2%	·	?	1%	-2%
Cc1ccc(Oc2ccc(OCC(=O)NC(CC(C)C)C(=O)O)cc2)cc1 (stereo not drawn)	-1%	2%	?	-7%	-5%
COc1ccc(C(=O)NCC(=O)N/N=C/C(C)=C/c2ccccc2)cc1OC	-1%	-1%	17µM*	-7%	0%
COc1ccc(NC(=S)NC(=O)CC(C)C)c(OC)c1	6%	20%	13µM*	14%	14%
O=C(CN1C(=O)/C(=C/c2cccc(Br)c2)SC1=S)NCCCN1CCOCC1	-3%	·	21µM*	5%	6%
CC(C)n1c(SCC(=O)Nc2ccc(N3CCOCC3)cc2)nnc1-c1ccco1	-4%	·	?	7%	0%
CCC(/C=C1\Sc2ccc(OC)cc2N1CC)=C\c1sc2ccc(OC)cc2[n+]1CCCS(=O)(=O)[O-]	-8%	·	?	-9%	-9%
Cc1cccc(NC(=S)NC(=O)/C=C/c2ccco2)n1	?	-5%	?	?	3.5µM*
CCn1c(SCC(=O)Nc2ccc(N3CCOCC3)cc2)nnc1-c1ccc(OC)cc1	-6%	-12%	15µM*	-2%	-3%
CCCNC(=O)Nc1cc(S(=O)(=O)CC)ccc1O	-4%	·	5%	-3%	-2%
O=C(NC(=S)Nc1ccc(Cl)c(C(=O)O)c1)c1cccc(COc2ccccc2)c1	0%	·	3%	2%	0%
Fc1c(F)c(F)c(N=Cc2ccc3ncccc3c2)c(F)c1F	8%	-28%	6.7µM*	-4%	-2%
COc1ccc([C@@H]2CC(=O)c3c(O)cc(O)cc3O2)cc1O	?	7%[20.6 µM]	15µM*	?	?
COc1ccc(NC(=O)CSc2oc(-c3cccs3)nc2S(=O)(=O)c2ccc(Br)cc2)c(OC)c1	·	4%	2%	·	·
Cc1ccc(OCC(=O)NCC2(N3CCN(C)CC3)CCCCC2)cc1C	·	·	-1%	·	·
Cc1nc(N2CCOCC2)c2nc(-c3ccccc3)n(CCN3CCCCC3)c2n1	·	-3%	·	·	·
CCCN1C(=O)/C(=C/c2ccc(C)s2)NC1=S	-6%	-4%	27µM*	-2%	-7%
c1cncc(-c2nnc(-c3ccco3)o2)c1	?	22%	0%	-2%	-6%
O=C(O)COc1ccc(/C=N/NC(=O)c2cccc3ccccc23)cc1	0%	·	?	-6%	-4%[1.84 µM]
CCN(CC)S(=O)(=O)c1ccc(C(=O)OCC(=O)Nc2ccc(-c3nc4ccc(C)cc4s3)cc2)cc1	1.6µM*	1µM*	2.7µM*	0.4µM*	0.45µM*
COCCNc1nnc(SCC(=O)c2ccc3c(c2)OCO3)s1	1%	3%	-9%	15%	0%
CC1CCCO1 (stereo not drawn)	·	2%	·	·	·
O=C(Nc1cccc(F)c1)Nc1ccccn1	26%	23%	13µM*	3.2µM*	2.8µM*
